Tau fluor counter: counter-screen for tau fibril formation inhibitors. tau K18 P301L Alexa594 fluorescence, heparin fibrillization. Potency, µM (series often up to 57.7 µM), for the others: at the highest dose activity change, negative = decrease. 280,000 compounds, 0.93% hits; also: nearly all actives have a fitted effect of over 55% in size
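Human tau K18 P301L (15 uM unlabeled, 0.24 uM Alexa 594-labeled) in 100 mM sodium acetate pH 7 with 20 uM heparin, 6 hr at 37 C. ThT 30 uM added, 1 hr ambient; Alexa 594 FP and total fluorescence read at 555/632 nm.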
HPGD block: inhibitors of human 15-hydroxyprostaglandin dehydrogenase (HPGD); purified HPGD, NADH fluorescence kinetic, PGE2 substrate; 150,000 compounds, 4.3% hits; AID 894; Potency, µM, without a hit: at the top dose activity change, negative = inhibition, most hits filed as inhibitors; P15428; active = well fitted inhibition curve with a large enough effect, not every such curve was filed as active; inconclusive = small, poorly fitted or top-dose-only effect, or another doubt; inactive = no such curve, though single readings can be large or run the other way
Target sequence (P15428 whole entry, looked up): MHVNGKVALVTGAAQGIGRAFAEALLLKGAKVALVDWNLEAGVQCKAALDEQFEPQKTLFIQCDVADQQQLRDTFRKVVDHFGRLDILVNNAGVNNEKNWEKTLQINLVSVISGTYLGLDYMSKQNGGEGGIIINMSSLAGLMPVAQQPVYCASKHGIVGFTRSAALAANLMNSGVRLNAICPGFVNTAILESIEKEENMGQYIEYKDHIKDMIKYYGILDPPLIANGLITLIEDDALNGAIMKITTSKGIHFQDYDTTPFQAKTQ
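NADH formation kinetics: reaction with 30 uM PGE2 and 1 mM NAD+ (final), 20 nM enzyme, Tris-HCl pH 8 with Tween 20, after 15 min compound preincubation at room temperature. Fluorescence change, last versus first of five reads.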
Tau FP inhib: blocks human tau fibril formation measured by polarization | AID 1468 | 280,000 compounds, 0.39% hits | P10636 | Potency, µM (titrated, usually from 57.7 µM), for the others: at the top dose activity, negative = inhibition, hits mostly inhibitors | K18 P301L tau heparin fibrillization, Alexa594 FP, 6 h; also: nearly all actives have a fitted effect of over 55% in size
Target sequence (P10636 561-689 P618L limits assumed): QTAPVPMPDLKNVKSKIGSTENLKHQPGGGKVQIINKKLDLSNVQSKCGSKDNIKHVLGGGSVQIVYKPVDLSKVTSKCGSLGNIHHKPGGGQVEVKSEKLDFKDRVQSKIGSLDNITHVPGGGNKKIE
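Recombinant K18 P301L […], labeled with Alexa 594 at 0.24 uM over 15 uM unlabeled; heparin inducer 20 uM final; 37 C, 6 hr; FP endpoint.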
Tau fibril ThT: blocks human tau fibril formation measured by thioflavin T; P10636; recombinant tau K18 P301L (four-repeat tau fragment), heparin-induced fibrillization, ThT fluorescence; Potency, µM (top dose mostly 57.4 µM), without a hit: at the highest dose activity, negative = inhibition, usual class: inhibitors; 270,000 compounds, 2.1% hits; also: nearly all actives have a fitted effect of over 55% in size
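Heparin-induced fibrillization of the P301L-mutant K18 repeat-domain fragment of human tau was followed by ThT binding in quantitative high-throughput format.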
NPSR antagonist: antagonists of human neuropeptide S receptor cAMP signaling. Potency, µM (doses to about 38.3 µM), inactives show at the top dose activity change, negative = inhibition, actives largely listed as inhibitors. 220,000 compounds, 1% hits. Q6W5P4. CHO-NPSR cells, cAMP TR-FRET, antagonist mode; also: nearly all actives have a fitted effect of over 50% in size
ALDH1A1 inh: blocks purified human ALDH1A1 activity | P00352 | AID 1030 | 220,000 compounds, 7.3% hits | Purified ALDH1A1, NADH fluorescence, propionaldehyde substrate | Potency, µM (titrated, usually from 75.3 µM), inactives show at the top dose activity, negative = inhibition, actives largely listed as inhibitors; active = well fitted inhibition curve with a large enough effect, not every such curve was filed as active; inconclusive = small, poorly fitted or top-dose-only effect, or another doubt; inactive = no such curve, though single readings can be large or run the other way;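 also: plate controls were no enzyme wells and a reference inhibitor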
* hit, by the source's call; ? = inconclusive; . = no result shown; ! = a repeat was not active; [ ] = another dose, or the depositor's remark. Only some compounds are listed: those with a hit (about 9.5% of all), similar ones and a draw of the others. Unless noted, calls follow the shape of the dose curve; as a rule, active = well fitted curve in the direction sought with a large enough effect; inconclusive = small, poorly fitted or top-dose-only effect, or another doubt; inactive = no such curve, though single readings can be large; an effect the other way counts as inactive or inconclusive. Unless noted, % is scaled to controls: 0 for no effect and ±100 for the full control effect; potency is read from the fitted curve at half-maximal effect.

SMILES | Tau fluor counter | HPGD block | Tau FP inhib | Tau fibril ThT | NPSR antagonist | ALDH1A1 inh
CCC1CCCCN1C(=S)NC(=O)c1cccs1 (centres undefined) | -1% | . | -3% | -2% | -14% | ?
CC(C)(C)c1cc(CNC2CS(=O)(=O)C[C@@H]2O)cc(C(C)(C)C)c1O (some centres undefined) | -13% | -3% | 12% | ? | -13%[46.1 µM] | 13µM*
CCC(=O)NC(=S)NNC(=O)c1ccccc1[N+](=O)[O-] | -1% | . | -7% | ? | 11% | 10µM*
CCOc1ccc2nc(NC(=O)c3cnc(C)cn3)sc2c1 | -20% | -6% | ? | ? | -7%[46.1 µM] | 8%
Cc1ccc(-c2noc(C3CCN(S(=O)(=O)c4ccc5c(c4)OCCO5)CC3)n2)o1 | ? | -3% | -4% | ? | 3%[7.67 µM] | 28µM*
CC(C)C[C@H](NC(=O)c1nc[nH]c1C(=O)NC1CCN(C(=O)OC(C)(C)C)CC1)C(=O)OC(C)(C)C | -24% | . | -7% | ? | ? | ?
CC(C)c1ccc(/C=C(\c2nc3ccccc3[nH]2)S(=O)(=O)c2ccccc2)cc1 | 0% | -14% | 1% | 3% | ? | 5%
Cc1cc(C)cc(Nc2ncnc3c2nc2n3CCCC2)c1 | 0% | . | 5% | -11% | . | .
CN(c1ccccc1)S(=O)(=O)c1cccc(NC(=O)c2ccc3ncsc3c2)c1 | 16µM*[quencher] | . | ? | -7% | 11%[7.67 µM] | .
Cc1cccc(N/C=C(\[N+](=O)[O-])S(=O)(=O)c2ccccc2)c1C | -7% | . | -12% | -9% | 0% | 25µM*
CC(=O)NC(Cc1ccc(C(C)C)cc1)C(=O)NC1CCN(C(=O)c2cccc(C)c2)CC1 (centres undefined) | 0% | . | 0% | 0% | -18% | 25µM*
Cc1cccc(N=C2NN=C(c3c(C)[nH]c4ccccc34)CS2)c1 | -1% | -16% | -8% | 0% | -57% | ?
Nc1nnnn1/N=C/c1ccc(N2CCCCC2)c([N+](=O)[O-])c1 | 1% | -14% | 6% | 7% | -37% | 0.071µM*
CC1(OC(=O)C2CCCC2)C(=O)C=C2C=C(c3ccsc3)OC=C2C1=O (centres undefined) | ? | -4% | ? | 16µM* | 10% | 0%
CCOc1ccc(S(=O)(=O)Nc2ccc(C(=O)N/N=C(\C)c3ccc(-n4ccnc4)cc3)cc2)cc1 | ? | -22% | -9% | -9% | -22%[46.1 µM] | 16µM*
CCCCCn1c(=O)[nH]c2cc(C(=O)N3CCN(c4cccc(C)c4)C(C)C3)ccc2c1=O (centres undefined) | -24% | . | -3% | -17% | . | .
CCOc1ccc(NC(=O)CN2CCN(CC(=O)Nc3ccc(Cl)c(C(F)(F)F)c3)CC2)cc1 | ? | -17% | -16% | -24% | -5%[46.1 µM] | 13µM*
CCOC(=O)c1c(C)n(-c2ccc(C)cc2)c2c(C(C(C)=O)C(=O)O)c(Br)c(O)c(O)c12 (centres undefined) | ? | 18µM* | ? | ? | 10µM* | ?
c1coc(CNc2nc(N3CCCCC3)nc3ccccc23)c1 | -14% | ? | 2% | -12% | -9%[46.1 µM] | ?
Cc1cc(C(=O)OCC(=O)Nc2cc(C(F)(F)F)ccc2N2CCOCC2)c(C)o1 | -10% | -6% | 8% | -12% | -28%[46.1 µM] | 3%
CCOC(=O)CSc1nnc(-c2cccnc2)o1 | -1% | -14% | 3% | 4% | -14%[46.1 µM] | 13%
CCOC(=O)c1c(/N=C/C2=C(O)CCCC2=O)sc2c1CCCC2 | -16% | . | 1% | ? | -5% | .
Cc1cc(C)c(/C([O-])=C(/C(=S)Nc2ccc(SC(F)F)cc2)[n+]2ccccc2)cc1C | -9% | . | -8% | -17% | -28% | ?
C#CCSc1nc2sc3c(c2c(=O)n1-c1cccc(OC)c1)CCN(C(C)=O)C3 | -8% | . | ? | 25µM* | . | .
CCC(=O)Nc1ccc(Cl)c(NC(=O)c2cccc(OC)c2)c1 | -4% | . | -4% | 0% | -4% | -10%
SMILES | Tau fluor counter | HPGD block | Tau FP inhib | Tau fibril ThT | NPSR antagonist | ALDH1A1 inh
COCCOC(=O)/C(C#N)=C/c1cn(Cc2ccccc2)nc1-c1cccnc1 | -4% | . | -7% | -3% | -20% | 20µM*
Cc1cccc(CNc2nc(-c3cccnc3)nc3ccccc23)c1 | ? | -26% | -8% | -8% | . | ?
CCCN(CCC)C(=O)c1cc(-c2ccc3c(c2)OCO3)nc2ccccc12 | -27% | ? | 1% | ? | -23%[46.1 µM] | ?
COc1cc(/C=C2/NC(=O)NC2=O)cc(Br)c1OCc1ccc(C(=O)O)cc1 | -4% | . | 4% | -10% | 6% | ?
CCN(CC)S(=O)(=O)c1ccc2c(c1)nc(CCC(=O)O)n2CC | 2% | . | 0% | 1% | 12% | 6%
COc1ccc(/C=C/c2nc(N)nc(-c3ccccc3O)n2)cc1OC | ? | -3% | 20µM* | ? | -18% | 3%
Cc1ccc(Cn2c(=O)n(Cc3ccco3)c(=O)c3sc4ccccc4c32)cc1 | -6% | . | -6% | 2% | . | .
CC(C)CCNC(=O)CO/N=C/c1ccccc1OC(F)F | -11% | . | ? | -3% | -28%[46.1 µM] | 13%
c1cc2[nH]snc2c2nc(C3CC3)nc12 | -13% | -25% | -12% | ? | 14%[46.1 µM] | -9%
Cc1ccc(S(=O)(=O)N2CCCCC2)cc1NC(=O)Cn1c(=O)cnc2ccccc21 | -6% | . | 3% | 4% | -44% | ?
COc1cc(N=Nc2cccc(S(N)(=O)=O)c2)c2ccccc2c1N | 10µM*[quencher] | -12% | ? | 1.6µM* | -4% | 7.9µM*!
CN(C)c1cccc2c1c(NC(=O)c1ccc(Cl)cc1)nn2C | -19% | . | -6% | -10% | -7%[7.67 µM] | .
CCN(C(=O)c1nn(C)c2c1CSc1ccccc1-2)c1cccc(C)c1 | -5% | . | -6% | 0% | . | .
O=C(O)c1ccc(N=Cc2nc(-c3ccco3)oc2O)cc1 | -10% | . | 2% | -15% | -17% | 15%
CCCCCCN(C(=O)CCCCCN1C(=O)NC(c2ccccc2-c2ccccc2)C(C(=O)OCc2ccccc2)=C1C)C(C(=O)NCCCC)c1ccc(OCC(=O)OC)c(C(=O)OC)c1 (centres undefined) | -16% | -12% | 6% | ? | . | 35µM*
CCCC/C=C/C(NC(=O)c1cccs1)c1ccccc1 (centres undefined) | -11% | -16% | -9% | -4% | . | ?
O=C(COc1ccc2ccccc2c1)N1CCN(C(=O)c2ccco2)CC1 | -10% | . | -15% | -7% | 8% | ?
Brc1ccccc1C1=Nn2c(nnc2-c2ccccc2)SC1 | -11% | 16µM* | -1% | -9% | ? | ?
O=C(Nc1ccc(N2CCCC2)cc1)c1cccc(-c2cc3ccccc3oc2=O)c1 | ? | 8.9µM* | 4% | ? | -7%[46.1 µM] | 2.2µM*
CCNC(=O)c1c(C)nc2ccccn12 | 1% | -16% | -6% | -1% | ? | 3%

Screens from PubChem.
